Experimental data published in PubChem BioAssay (Tox21).
Inconclusive results are not listed. Unmarked numbers belong to inactive results. Activity calls are given as the source filed them. Calls come from the whole dose curve.

experiment: qHTS assay to identify small molecule agonists of the AP-1 signaling pathway - cell viability counter screen (AID 1159525); details: ME-180 AP-1-bla cells viability, ATP luminescence, 5 h; series mostly up to 76.8 µM; note: nearly all actives have a fitted effect of over 55% in size
How it was run: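 AP-1-bla ME-180 cells in Opti-MEM with 0.5% dialyzed FBS, compound exposure 5 h at 37 C in 15-point titration. Viability read in the same wells as ATP content by CellTiter-Glo luminescence, normalised to tetra-n-octylammonium bromide and DMSO controls.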

| Structure (SMILES) | outcome | viability change, negative = cytotoxic |
| --- | --- | --- |
| C[N+]1(C)[C@@H]2CC(OC(=O)[C@H](CO)c3ccccc3)C[C@H]1[C@@H]1O[C@@H]12 (some centres not stated) | inactive | – |
| CC1=NN(c2cccc(S(=O)(=O)O)c2)C(=O)C1 | inactive | – |
| CC(=O)Nc1ccc(OCC(O)CNC(C)C)cc1 (configuration not stated) | inactive | – |
| NS(=O)(=O)Cc1noc2ccccc12 | inactive | – |
| CN(C)C(=O)Oc1cccc([N+](C)(C)C)c1 | inactive | – |
| CC[C@H]1OC(=O)[C@H](C)[C@@H](O[C@H]2C[C@@](C)(OC)[C@@H](O)[C@H](C)O2)[C@H](C)[C@@H](O[C@@H]2O[C@H](C)C[C@H](N(C)C)[C@H]2O)[C@](C)(OC)C[C@@H](C)C(=O)[C@H](C)[C@@H](O)[C@]1(C)O | inactive | – |
| OCCCCCO | inactive | – |
| CCCCOCCOC(=O)COc1cc(Cl)c(Cl)cc1Cl | inactive | – |
| CC1(C)[C@@H]2CC[C@@]1(C)[C@H](O)C2 | inactive | – |
| O=C(CO)[C@@H](O)[C@H](O)[C@@H](O)CO | inactive | – |
| CC1CCC(CO)CC1 (configuration not stated) | inactive | – |
| CC(C#N)(CCC(=O)O)N=NC(C)(C#N)CCC(=O)O (configuration not stated) | inactive | – |
| CCCCS(=O)(=O)N[C@@H](Cc1ccc(OCCCCC2CCNCC2)cc1)C(=O)O | inactive | – |
| CCN1CCOCC1 | inactive | – |
| C[C@@H]1C[C@H]2[C@@H]3C[C@H](F)C4=CC(=O)C(Cl)=C[C@]4(C)[C@@]3(F)[C@@H](O)C[C@]2(C)[C@@]1(O)C(=O)CO | inactive | – |
| CC(C)NNC(=O)c1ccncc1 | inactive | – |
| NC(=O)Cc1cccc2ccccc12 | inactive | – |

| Structure (SMILES) | outcome | viability change, negative = cytotoxic |
| --- | --- | --- |
| CCCC[N+](C)(CCCC)CCCC | inactive | – |
| CCOC(=O)c1ccccc1 | inactive | – |
| CCC(C)(CN(C)C)OC(=O)c1ccccc1 (configuration not stated) | inactive | – |
| C=CN1CCCCCC1=O | inactive | – |
| C1CCC2(CCCCO2)OC1 | inactive | – |
| CO/N=C(\C(=O)N[C@@H]1C(=O)N2C(C(=O)O)=C(CSc3nc(=O)c(O)nn3C)CS[C@H]12)c1csc(N)n1 | inactive | – |
| C[N+]1(CC2COC(c3ccccc3)(c3ccccc3)O2)CCCCC1 (configuration not stated) | – | 0.502% [at 15.8 µM] |
| CC/C=C\CCOC(C)OCC (configuration not stated) | inactive | – |
| O=C(O)c1cn(C2CC2)c2cc(N3CCNCC3)c(F)cc2c1=O | inactive | – |
| CCCCCCCCCCCCSC | inactive | – |
| CC(C)c1ccc2ncccc2c1 | inactive | – |
| CC(=O)N1C[C@H](O)C[C@H]1C(=O)O | inactive | – |
| CCCCCCCCCCCCCCC(=O)O | inactive | – |
| O=C1NC(=O)C2CC=CCC12 (configuration not stated) | inactive | – |
| N[C@H](C(=O)O)[C@@H](O)c1ccc(O)c(O)c1 | inactive | – |
| COc1ccnc(CS(=O)c2nc3cc(OC(F)F)ccc3[nH]2)c1OC (configuration not stated) | inactive | – |

experiment: qHTS assay to identify small molecule agonists of the AP-1 signaling pathway (AID 1159526); details: ME-180 (cervical carcinoma) AP-1-bla reporter, beta-lactamase FRET ratio, 5 h; series mostly up to 76.8 µM; note: % is set by controls: 0 for no effect and ±100 for the full control effect

| Structure (SMILES) | outcome | activation |
| --- | --- | --- |
| C[N+]1(C)[C@@H]2CC(OC(=O)[C@H](CO)c3ccccc3)C[C@H]1[C@@H]1O[C@@H]12 (some centres not stated) | inactive | – |
| CC1=NN(c2cccc(S(=O)(=O)O)c2)C(=O)C1 | inactive | – |
| CC(=O)Nc1ccc(OCC(O)CNC(C)C)cc1 (configuration not stated) | inactive | – |
| NS(=O)(=O)Cc1noc2ccccc12 | inactive | – |
| CCCO[Si](OCCC)(OCCC)OCCC | inactive | – |
| C[C@H]1C[C@H]2[C@@H]3CCC4=CC(=O)C=C[C@]4(C)[C@H]3C(=O)C[C@]2(C)[C@@]1(O)C(=O)CO | inactive | – |
| CCCc1nn(C)c2c(=O)[nH]c(-c3cc(S(=O)(=O)N4CCN(C)CC4)ccc3OCC)nc12 | inactive | – |
| CN(C)C(=O)Oc1cccc([N+](C)(C)C)c1 | inactive | – |
| CC[C@H]1OC(=O)[C@H](C)[C@@H](O[C@H]2C[C@@](C)(OC)[C@@H](O)[C@H](C)O2)[C@H](C)[C@@H](O[C@@H]2O[C@H](C)C[C@H](N(C)C)[C@H]2O)[C@](C)(OC)C[C@@H](C)C(=O)[C@H](C)[C@@H](O)[C@]1(C)O | inactive | – |
| OCCCCCO | inactive | – |
| CCCCOCCOC(=O)COc1cc(Cl)c(Cl)cc1Cl | inactive | – |
| CC1(C)[C@@H]2CC[C@@]1(C)[C@H](O)C2 | inactive | – |
| CC(CO)(CO)[N+](=O)[O-] | inactive | – |
| O=C(CO)[C@@H](O)[C@H](O)[C@@H](O)CO | inactive | – |
| CC1CCC(CO)CC1 (configuration not stated) | inactive | – |
| CC(C#N)(CCC(=O)O)N=NC(C)(C#N)CCC(=O)O (configuration not stated) | inactive | – |
| CCCCS(=O)(=O)N[C@@H](Cc1ccc(OCCCCC2CCNCC2)cc1)C(=O)O | inactive | – |
| CCN1CCOCC1 | inactive | – |
| C[C@@H]1C[C@H]2[C@@H]3C[C@H](F)C4=CC(=O)C(Cl)=C[C@]4(C)[C@@]3(F)[C@@H](O)C[C@]2(C)[C@@]1(O)C(=O)CO | inactive | – |
| CC(C)NNC(=O)c1ccncc1 | inactive | – |

| Structure (SMILES) | outcome | activation |
| --- | --- | --- |
| NC(=O)Cc1cccc2ccccc12 | inactive | – |
| CCCC[N+](C)(CCCC)CCCC | inactive | – |
| CCOC(=O)c1ccccc1 | inactive | – |
| CCC(C)(CN(C)C)OC(=O)c1ccccc1 (configuration not stated) | inactive | – |
| C=CN1CCCCCC1=O | inactive | – |
| C1CCC2(CCCCO2)OC1 | inactive | – |
| CO/N=C(\C(=O)N[C@@H]1C(=O)N2C(C(=O)O)=C(CSc3nc(=O)c(O)nn3C)CS[C@H]12)c1csc(N)n1 | inactive | – |
| C[N+]1(CC2COC(c3ccccc3)(c3ccccc3)O2)CCCCC1 (configuration not stated) | – | -1.1% [at 15.8 µM] |
| CC/C=C\CCOC(C)OCC (configuration not stated) | inactive | – |
| O=C(O)c1cn(C2CC2)c2cc(N3CCNCC3)c(F)cc2c1=O | inactive | – |
| CCCCCCCCCCCCSC | inactive | – |
| CC(C)c1ccc2ncccc2c1 | inactive | – |
| CC(=O)N1C[C@H](O)C[C@H]1C(=O)O | inactive | – |
| C[N+]12CCC(CC1)C(OC(=O)C(O)(c1ccccc1)c1ccccc1)C2 (configuration not stated) | inactive | – |
| CCN[C@@H]1C[C@H](N)[C@@H](OC2OC(CN)=CCC2N)[C@H](O)[C@H]1O[C@H]1OC[C@](C)(O)[C@H](NC)[C@H]1O (some centres not stated) | – | -3.82% [at 0.29 µM] |
| CCCCCCCCCCCCCCC(=O)O | inactive | – |
| O=C1NC(=O)C2CC=CCC12 (configuration not stated) | inactive | – |
| N[C@H](C(=O)O)[C@@H](O)c1ccc(O)c(O)c1 | inactive | – |
| COc1ccnc(CS(=O)c2nc3cc(OC(F)F)ccc3[nH]2)c1OC (configuration not stated) | inactive | – |
